The values below come from PubChem BioAssay.

Experiment [1] in a line: Wnt pathway potentiators raising nuclear beta-catenin – imaging, WNT3A-conditioned medium, mouse C2C12, NPC library, primary screen (AID 1117326; in the data active = nuclear beta-catenin stimulation mostly above about 4.2%, no sharp cut-off; inactive = mostly below about 10%). The following applies: stronger effect = higher value.
Experiment [2] can be described thus: stimulators of insulin release from INS-1E, primary screen, cell-based, 5 mM glucose, NPC library (AID 1117329;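 active = compound raises insulin release from rat beta cells at 5 mM glucose, no numeric limit stated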). The following applies: rat INS-1E insulin secretion, at 10 µM, stronger effect = higher value.
Experiment [3] can be described thus: growth inhibition of GSK3B-pretreated HCT116 cells – cell-based, CellTiter-Glo, 0.2 to 20 µM (AID 1117336;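 active = compounds lowering colon cancer cell viability after pretreatment blocking the GSK3B kinase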). The following applies: HCT116 viability after GSK3B inhibitor, at 20 µM, stronger effect = higher value. For orientation: In ATP-based viability assays light output follows the ATP content of the culture.
Experiment [4] can be described thus: inhibition of endothelial tube formation, primary screen, imaging, VEGF stimulated, CD31 staining, tube area, NPC library (AID 1117340;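 active = compound that reduces growth-factor-driven endothelial tube area in a mixed cell culture, no cutoff stated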). The following applies: VEGF-stimulated ADSC/ECFC co-culture, at 10 µM, stronger effect = higher value.
Experiment [5] is described as follows: GLP1 release stimulators, primary, NCI-H716, NPC library (AID 1117341;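 active = compound raises GLP1 secretion from the human gut endocrine cells, with no numeric limit stated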). The following applies: NCI-H716 cells, at 10 µM, stronger effect = higher value.
The nature of experiment [6]: HCT116 colon cancer cell growth inhibition, primary screen, CellTiter-Glo luminescence, NPC library (AID 1117342;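 active = compounds that lower survival of HCT116 colon cancer cells in the luminescence readout, no numeric limit stated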). The following applies: at 20 µM (top of the series).
Experiment [7] is described as follows: reduced SW480 viability measured with CellTiter-Glo, NPC library, primary (AID 1117343;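 active = compounds that lower viability of the colon cancer cells in the luminescence readout, with no numeric limit stated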). The following applies: CellTiter-Glo luminescence; at 20 µM (top of the series).
Experiment [8] in a line: NPC library primary testing for decreased DLD-1 cell viability via CellTiter-Glo (AID 1117346;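 active = compounds that lower survival of DLD-1 colon cancer cells in the luminescence readout, no cutoff given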). The settings on record: DLD-1 viability, CellTiter-Glo luminescence; at 20 µM (top of the series).
Experiment [9] has as its target 6-phosphogluconate dehydrogenase, decarboxylating (Homo sapiens) (UniProt P52209). Description: inhibition of human phosphogluconate dehydrogenase – biochemical, recombinant enzyme, NADPH absorbance, primary screen (AID 1159550;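 active = at least 20% inhibition of 6-phosphogluconate dehydrogenase activity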). The settings on record: recombinant 6PGD, NADPH absorbance 341 nm; at 10 µM; stronger effect = higher value.
The nature of experiment [10]: modulation of C. elegans fzo-1 (AID 1259413; call rule not given here;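 note: fzo-1 mutant C. elegans worms in liquid wells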). The settings on record: C. elegans fzo-1 modulator screen, mean read-out; stronger effect = higher value.
Experiment [11] in a line: EMT-state selective cytotoxicity in co-culture – imaging, PC-3E GFP, TEM4-18 mCherry, primary screen (AID 1345086;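 active = compounds killing one labelled cell type while sparing the other, by normalised counts and ratio limits, not self-fluorescent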;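 note: cells exposed to compound for 72 h before imaging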;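 for red/green cell ratio (normalised): normalised mesenchymal count divided by normalised epithelial count so high means epithelial killing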). The following applies: PC-3E GFP / TEM4-18 mCherry co-culture, imaging cell counts, at 1 µM.
Experiment [12] can be described thus: MELAS cybrid and Rieske KO viability enhancers – cell-based, MELAS cybrids, Rieske KO mouse fibroblasts, CellTiter-Glo, primary screen (AID 1508586;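 active = mean z-score across replicates of 1.96 or higher in either the MELAS or the Rieske mutant cell line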;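 note: z relative to plate mean and SD of compound and empty wells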). The settings on record: low glucose.
Experiment [13] addresses NAD(+) hydrolase SARM1 (Homo sapiens) (UniProt Q6SZW1). Put plainly: blocking NAD cleavage by SARM1 SAM-TIR – cell lysate, NAD-Glo luminescence (AID 1508614;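 active = compound whose remaining NAD level is above about 45 nM, limit read from the data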;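 note: higher remaining NAD means stronger inhibition of SARM1 NADase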). The settings on record: SAM-TIR HEK293T lysate NADase, at 1 µM, stronger effect = higher value.
Experiment [14] addresses Mitogen-activated protein kinase 7 (Homo sapiens) (UniProt Q13164). Put plainly: Gal4-ERK5 driven luciferase induction – cell-based, HTS, primary screen (AID 1508626;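 active = luciferase signal above three times the same-plate solvent-only control wells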;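 note: luciferase driven by Gal4-ERK5 fusion binding five Gal4 sites before minimal TATA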). The following applies: HeLa Gal4-ERK5 transactivation, 18 h, at 5 µM, stronger effect = higher value.
For the next experiment, the system named is F380Y. Description: BK channel mutant inhibitors and activators – cell-based, U2OS BacMam, thallium flux, beta subunits, selectivity assay, profiling panel (AID 1259406).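 Note: initial slope of Thallos dye fluorescence rise after thallium is added; log ratio against the mean of 0.3% DMSO vehicle wells on the same plate.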 The following applies: U2OS BacMam BK variants, at 30 µM.
The test system of the next experiment is F380Y/beta1. The description is as above. The settings on record: U2OS BacMam BK variants, at 30 µM.
The next experiment deals with F380Y/beta2Delta. The description is as above. The following applies: U2OS BacMam BK variants, at 30 µM.
Another experiment relates to F380Y/beta4. The experiment is described as above. The settings on record: U2OS BacMam BK variants, at 30 µM.
In experiment [15] the target is Calcium-activated potassium channel subunit alpha-1 (Homo sapiens) + Leucine-rich repeat-containing protein 26 (Homo sapiens) (UniProt Q12791+Q2I0M4). The experiment is described as above. The settings on record: U2OS BacMam BK variants, F380Y/Slo1WT/gamma1, at 30 µM.
Calcium-activated potassium channel subunit alpha-1 (Homo sapiens) + Leucine-rich repeat-containing protein 26 (Homo sapiens), sequence (Q2I0M4 whole entry, looked up, one chain of several): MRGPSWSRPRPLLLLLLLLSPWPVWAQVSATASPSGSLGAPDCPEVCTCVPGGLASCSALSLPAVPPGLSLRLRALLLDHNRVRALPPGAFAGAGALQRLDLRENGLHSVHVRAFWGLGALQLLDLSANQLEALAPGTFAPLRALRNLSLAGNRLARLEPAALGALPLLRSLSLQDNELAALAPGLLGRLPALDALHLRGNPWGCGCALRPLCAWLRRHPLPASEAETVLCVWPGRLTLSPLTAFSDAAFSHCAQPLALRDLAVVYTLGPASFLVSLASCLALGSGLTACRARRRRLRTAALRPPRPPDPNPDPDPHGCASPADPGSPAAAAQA

The structures appear in SMILES notation. Values joined by “and” are separate entries in the source; they are usually repeats but may differ in a detail not shown here. Equal entries are not always repeated. Active and inactive are the calls of the source.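 Rule for the calls, unless noted: active = thallium flux through the channel raised or lowered by more than 3 SD from vehicle-only wells, actives on both sides; inactive = the rest.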

NAD(+) hydrolase SARM1 (Homo sapiens), sequence (Q6SZW1 whole entry, looked up, the tested form may be a part): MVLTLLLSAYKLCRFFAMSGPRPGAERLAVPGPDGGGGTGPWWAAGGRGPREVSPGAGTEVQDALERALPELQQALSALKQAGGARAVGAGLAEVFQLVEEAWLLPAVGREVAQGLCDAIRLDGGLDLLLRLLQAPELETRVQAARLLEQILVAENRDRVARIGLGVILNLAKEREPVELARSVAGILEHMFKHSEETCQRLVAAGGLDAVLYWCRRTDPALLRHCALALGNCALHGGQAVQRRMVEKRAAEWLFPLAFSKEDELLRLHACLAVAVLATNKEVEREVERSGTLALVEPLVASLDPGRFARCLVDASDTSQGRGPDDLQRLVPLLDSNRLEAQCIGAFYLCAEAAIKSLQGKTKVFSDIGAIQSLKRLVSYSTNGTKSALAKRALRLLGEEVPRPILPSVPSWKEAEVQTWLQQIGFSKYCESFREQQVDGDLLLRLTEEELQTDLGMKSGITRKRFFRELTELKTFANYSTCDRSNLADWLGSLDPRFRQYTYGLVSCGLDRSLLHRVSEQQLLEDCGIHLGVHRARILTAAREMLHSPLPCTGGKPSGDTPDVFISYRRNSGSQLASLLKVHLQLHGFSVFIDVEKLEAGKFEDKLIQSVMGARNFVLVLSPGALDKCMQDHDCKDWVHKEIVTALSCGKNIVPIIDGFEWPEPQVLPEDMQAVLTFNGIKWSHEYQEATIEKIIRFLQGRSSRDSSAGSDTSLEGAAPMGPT
Mitogen-activated protein kinase 7 (Homo sapiens), sequence (Q13164 whole entry, looked up, the tested form may be a part): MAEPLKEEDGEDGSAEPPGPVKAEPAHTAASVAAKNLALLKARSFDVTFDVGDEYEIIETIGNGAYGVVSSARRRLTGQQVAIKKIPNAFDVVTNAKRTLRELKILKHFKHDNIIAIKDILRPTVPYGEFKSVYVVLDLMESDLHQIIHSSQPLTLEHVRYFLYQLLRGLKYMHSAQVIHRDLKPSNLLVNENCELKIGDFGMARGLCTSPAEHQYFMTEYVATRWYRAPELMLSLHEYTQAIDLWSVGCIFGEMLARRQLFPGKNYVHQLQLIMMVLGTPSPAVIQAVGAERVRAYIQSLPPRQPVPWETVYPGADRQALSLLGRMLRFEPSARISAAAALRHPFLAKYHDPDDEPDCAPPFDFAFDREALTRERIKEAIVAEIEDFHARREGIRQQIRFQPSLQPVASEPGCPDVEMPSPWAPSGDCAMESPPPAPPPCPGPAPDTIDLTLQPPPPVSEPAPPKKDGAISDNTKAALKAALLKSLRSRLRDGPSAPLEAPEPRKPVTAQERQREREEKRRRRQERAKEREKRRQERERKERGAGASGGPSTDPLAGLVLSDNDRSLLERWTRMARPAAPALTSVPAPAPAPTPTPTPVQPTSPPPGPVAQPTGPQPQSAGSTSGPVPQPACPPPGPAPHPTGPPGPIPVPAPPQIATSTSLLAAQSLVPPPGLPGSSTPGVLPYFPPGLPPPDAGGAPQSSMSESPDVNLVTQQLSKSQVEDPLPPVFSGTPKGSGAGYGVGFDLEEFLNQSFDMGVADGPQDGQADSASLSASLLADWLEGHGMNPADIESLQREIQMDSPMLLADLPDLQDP
6-phosphogluconate dehydrogenase, decarboxylating (Homo sapiens), sequence (P52209 whole entry, looked up): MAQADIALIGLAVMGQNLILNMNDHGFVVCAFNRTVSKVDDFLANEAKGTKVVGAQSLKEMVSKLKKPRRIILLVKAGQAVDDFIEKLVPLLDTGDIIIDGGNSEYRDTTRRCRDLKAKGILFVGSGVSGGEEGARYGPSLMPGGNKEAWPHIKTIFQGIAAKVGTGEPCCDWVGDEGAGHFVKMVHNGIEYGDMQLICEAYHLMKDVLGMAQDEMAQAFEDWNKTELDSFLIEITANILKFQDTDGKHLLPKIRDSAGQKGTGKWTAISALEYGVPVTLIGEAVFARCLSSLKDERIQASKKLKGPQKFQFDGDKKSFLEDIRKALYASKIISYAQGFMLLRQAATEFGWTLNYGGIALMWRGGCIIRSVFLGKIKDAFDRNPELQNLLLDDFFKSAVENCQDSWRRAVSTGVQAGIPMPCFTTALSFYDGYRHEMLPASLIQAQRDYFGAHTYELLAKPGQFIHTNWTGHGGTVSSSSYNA

`NC12CC3CC(CC(C3)C1)C2`: the nuclear beta-catenin stimulation was 2.1% (inactive) in experiment [1] (at 10 µM) and 1.9% in experiment [1] (stimulation, at 2 µM). Moreover, the insulin secretion stimulation in experiment [2] was 2.4% (inactive). Also, the viability decrease in experiment [3] is 7.6% (inactive). Moreover, in experiment [4], the tube area decrease was 3.9% (inactive). Moreover, the GLP1 secretion stimulation in [5] is 6.5% (inactive). Further, the inhibition of viability in experiment [6] was 30.7% (inactive). Besides, the viability decrease (inhibition) was 56.6% (active) in [7] and 14.6% (inactive) in experiment [8]. Moreover, in experiment [9], the inhibition – broadly, the drop in the measured response relative to a control, in per cent – is -14.3% (inactive). Also, the mean signal in experiment [10] was 230 (inactive). In [11] (actives lie on both sides, counts scaled to control wells, 1 = unselective), the red/green cell ratio (normalised) is 1.38 (inactive). In addition, the normalised cell number in [11] (measured here: epithelial PC-3E GFP cell survival) was found to be 0.95; in experiment [11] (measured here: mesenchymal TEM4-18 mCherry cell survival), 1.32. The z-score in [12] (MELAS cybrid survival, CellTiter-Glo 48 h, stronger effect = higher value) was -0.372 (inactive) and -0.42 (inactive) and -0.564 (inactive); in experiment [12] (Rieske KO mouse fibroblast survival, CellTiter-Glo 72 h) it was -0.543 and 0.116 and -0.0986. Besides, the remaining NAD in experiment [13] is 10 nM (inactive). Further, the luciferase signal in experiment [14] was 44 AU (inactive). Besides, the log fold change Tl+ flux with F380Y is -0.0507 (inactive); in the experiment with F380Y/beta1 it was 0.00169 (inactive); in the experiment on F380Y/beta2Delta, 0.0403 (inactive); in the experiment with F380Y/beta4, 0.0492 (inactive); in experiment [15], 0.0152 (inactive).

For the molecule `Cn1c(=O)c2[nH]c(Br)nc2n(C)c1=O`, the nuclear beta-catenin stimulation in experiment [1] (at 10 µM) is 0.6% (inactive); in [1] (stimulation, at 2 µM) it was 2%. The insulin secretion stimulation in [2] is 0.9% (inactive). Further, the viability decrease in experiment [3] was 2.55% (inactive). Further, the tube area decrease in [4] was 10.2% (inactive). For the same molecule, the GLP1 secretion stimulation in [5] was 1.1% (inactive). Moreover, in [6], the inhibition of viability is -3.7% (inactive). The viability decrease (inhibition) in experiment [7] is -17.4% (inactive); in [8], -0.15% (inactive).

For the molecule `CC[C@H]1CN2CCc3cc(OC)c(OC)cc3[C@@H]2C[C@@H]1C[C@H]1NCCc2cc(OC)c(OC)cc21`, the nuclear beta-catenin stimulation is 12.4% (inactive) in experiment [1] (at 10 µM) and 9.1% in [1] (stimulation, at 2 µM). Also, in experiment [2], the insulin secretion stimulation is 13.4% (inactive). In experiment [3], the viability decrease was 82.1% (active). Moreover, the tube area decrease in experiment [4] is 110% (active). In [5], the GLP1 secretion stimulation is 2.4% (inactive). The inhibition of viability in experiment [6] is 84.8% (active). In addition, the values for the viability decrease (inhibition) in experiment [7] and in [8] were 115% (active) and 97% (active), respectively. Further, in [9], the inhibition was 6.15% (inactive). Moreover, the remaining NAD in experiment [13] was 10 nM (inactive). The luciferase signal in experiment [14] was 24 AU (inactive).
